Consider 56 compounds from PMC4336329 (PLoS ONE, 2015).

The campaign covered roughly 310,000 compounds. About 14,000 (4.5%) showed an effect of 50% or more. The effect is printed as a negative number. What follows is part of a selection rich in strong results, with near analogues and random picks from the rest.
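Also: peak tail current of the secondary pulse compared with the same well before compound.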

The target of the assay is human ether-à-go-go-related gene (hERG) potassium channel (human, UniProt Q12809). The experiment in a line: primary screen, population patch clamp on CHO cells stably expressing hERG; higher = less effect of the substance.
Chain of human ether-à-go-go-related gene (hERG) potassium channel (Q12809 whole entry, looked up): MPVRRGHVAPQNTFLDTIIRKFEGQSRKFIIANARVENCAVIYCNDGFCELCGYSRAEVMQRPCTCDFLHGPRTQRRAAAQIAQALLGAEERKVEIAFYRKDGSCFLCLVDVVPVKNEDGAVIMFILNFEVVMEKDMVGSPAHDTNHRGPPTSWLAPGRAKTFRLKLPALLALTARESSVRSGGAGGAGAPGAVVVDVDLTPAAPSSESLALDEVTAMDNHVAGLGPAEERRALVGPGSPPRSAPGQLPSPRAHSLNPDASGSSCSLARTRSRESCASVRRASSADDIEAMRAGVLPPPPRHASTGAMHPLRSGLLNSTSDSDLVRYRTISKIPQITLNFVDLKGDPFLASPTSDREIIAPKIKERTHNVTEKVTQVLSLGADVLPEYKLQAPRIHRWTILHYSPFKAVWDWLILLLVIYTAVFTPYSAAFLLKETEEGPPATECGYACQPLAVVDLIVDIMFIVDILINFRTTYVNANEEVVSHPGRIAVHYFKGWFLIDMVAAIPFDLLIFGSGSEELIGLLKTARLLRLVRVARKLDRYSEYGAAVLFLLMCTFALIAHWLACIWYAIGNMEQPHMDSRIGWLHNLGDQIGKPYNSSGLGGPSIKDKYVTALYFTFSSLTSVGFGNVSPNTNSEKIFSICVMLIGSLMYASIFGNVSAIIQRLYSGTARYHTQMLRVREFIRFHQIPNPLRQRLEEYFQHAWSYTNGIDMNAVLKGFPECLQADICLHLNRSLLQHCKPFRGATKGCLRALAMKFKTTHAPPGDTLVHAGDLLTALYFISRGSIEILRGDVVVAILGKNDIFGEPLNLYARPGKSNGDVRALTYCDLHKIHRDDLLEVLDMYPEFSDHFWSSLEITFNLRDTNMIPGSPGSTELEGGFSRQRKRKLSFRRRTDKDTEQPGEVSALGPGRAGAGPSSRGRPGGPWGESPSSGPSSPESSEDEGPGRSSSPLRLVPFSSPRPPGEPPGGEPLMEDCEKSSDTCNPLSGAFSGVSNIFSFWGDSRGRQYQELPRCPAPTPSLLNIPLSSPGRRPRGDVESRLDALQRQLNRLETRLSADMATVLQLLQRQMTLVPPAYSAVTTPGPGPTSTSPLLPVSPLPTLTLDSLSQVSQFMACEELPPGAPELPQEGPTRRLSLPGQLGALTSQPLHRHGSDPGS
With `O=[N+]([O-])c1cc(CN2CCN(c3ccccc3)CC2)c(O)c2ncccc12`, the “hERG current change (%, negative = inhibition) at 10uM” value is recorded as -7.8%.
The value for `CCCNC(=O)OC[C@H]1O[C@H](CCO/N=C/[C@@H](OC)[C@H](C)/C=C/CC(=O)OC)C=C[C@@H]1Oc1ccc(OC)cc1` was -11.1%.
The figure for `CCCCN1C(=O)C(=O)N(CC(=O)N2CCN(c3ccccc3)CC2)C1=O` is 3.67%; for `Br.COC(=O)Cn1c(=N)n(CCN2CCCCC2)c2ccccc21` it is -19.2%.
The figure for `S=C(Nc1ccc(Cl)cc1)NC1CC2CCC(C1)N2Cc1ccccc1` (centres unmarked) is -66.1%; for `CCOc1cc(C#N)ccc1OCC(=O)N1CCc2ccccc2C1` it is -40.7%.
With `O=C(NC1CCN(Cc2ccccc2)CC1)c1cccc(S(=O)(=O)Nc2cc(C(F)(F)F)ccc2Cl)c1`, the “hERG current change (%, negative = inhibition) at 10uM” value is recorded as -48.8%.
The value for `CN(C)c1nc(N2CCN(c3ccccc3)CC2)c(C#N)c(=O)o1` was -16.9%; that for `Cc1ccc2c(c1)C1CN(C)CCC1N2C(=O)COc1ccc(S(=O)(=O)N2CCOCC2)cc1` (centres unmarked) was -15.8%.
For `Cn1c(N2CCC(C(N)=O)CC2)nc2c1c(=O)n(Cc1ccc(Cl)cc1)c(=O)n2C`, the “hERG current change (%, negative = inhibition) at 10uM” value is listed as -58.5%.
The figure for `COc1ccc(/C=C/C(=O)NCCc2ccc(S(N)(=O)=O)cc2)cc1` is 3.55%; for `COC(=O)CN1C(=O)[C@@H]2[C@H](C1=O)[C@@H]1CC(C(=O)OC)=C[C@@H](C(=O)OC)[C@@H]3C1=C(C(=O)[C@@]3(C)NC(=O)c1ccccc1)[C@@H]2C` it is -2.29%; for `CC(C)CCCC(C)NC(=O)c1cc(S(=O)(=O)N2CCCCC2)ccc1N1CCOCC1` (centres unmarked) it is -36.8%.
The value for `COc1ccc(N2CCN(CC(=O)Nc3ccccc3C(=O)NCc3ccccc3)CC2)cc1` was -55.9%; that for `COc1ccc(C(=O)NCC(=O)N/N=C/C(C)=C/c2ccccc2)cc1OC` was -1.63%.
The figure for `CCOC(=O)c1c(NC(=O)C2COc3ccccc3O2)sc2c1CC(C)(C)NC2(C)C` (centres unmarked) is -12.1%; for `CCOc1ccc(NCc2cccn2-c2nnc(N3CCC(C(=O)NCCCN4CC(C)CC(C)C4)CC3)s2)cc1` (centres unmarked) it is -66.2%; for `CCn1cc(C(=O)NCCCOC)c(=O)c2cc(S(=O)(=O)N(C)C)ccc21` it is 14.3%.
In the case of `COc1ccc(C)cc1S(=O)(=O)N(CC(=O)O)c1ccc(C)cc1`, the “hERG current change (%, negative = inhibition) at 10uM” value is recorded as 5.39%.
Regarding `CCc1ccc2[nH]c(=O)c(CN(CCO)C(=O)NCc3ccccc3)cc2c1`, the “hERG current change (%, negative = inhibition) at 10uM” value was 3.64%.
For the compound `O=C(N/N=C/c1ccco1)c1ccccc1OCc1ccccc1Cl`, the “hERG current change (%, negative = inhibition) at 10uM” value is reported as -82.8%.
The value for `CN(C)/C=C1\NC(=S)N(c2ccccc2)C1=O` was 28.4%.
The figure for `Cc1cc(-n2c(=O)c(C#N)cc3c(=O)n4cccc(C)c4nc32)no1` is -65.1%; for `CSCc1nnc(NC(=O)c2ccc(S(=O)(=O)N(C)C)cc2)o1` it is 20.7%.
The value for `COc1cccc(C(=O)C2CCCN(Cc3cccc(-n4nc(C)cc4C)c3)C2)c1` (centres unmarked) was -59.4%; that for `CCN(Cc1ccccc1)C(=O)c1oc2ccc(S(=O)(=O)N3CCOCC3)cc2c1C` was -6.06%.
On to `O=C(NCCN1CCc2ccccc2C1)Nc1ccc([N+](=O)[O-])cc1`, for which the “hERG current change (%, negative = inhibition) at 10uM” value is on record as -70.1%.
The value for `Cc1ccc(-n2nc(C(=O)O)cc2-c2ccccc2)cc1` was 14.5%.
The value for `CCN(CC(=O)Nc1c(F)cccc1F)C(=O)CCOc1ccc(C)cc1` was -2.71%.
The figure for `COc1cc(CNC(C)(C)C)cc(Br)c1OCc1cccs1.Cl` is -28.7%; for `O=C(Cc1cccs1)NCc1cccc(F)c1` it is 14.4%; for `CC(=O)Nc1cc2c(cc1Br)OCCO2` it is 21.5%.
Turning to `COc1ccc(N2CCN(c3cc(C)c4cccc(C)c4n3)CC2)cc1`, the “hERG current change (%, negative = inhibition) at 10uM” value is 22.7%.
The value for `CCc1ccc[n+](-c2[nH]c(=O)sc2/C=N/N=C(\N)[O-])c1` was -10%; that for `O=C(NNC(=O)c1ccc(Cl)c([N+](=O)[O-])c1)c1ccncc1` was 13.2%.
Turning to `COc1cc2c(c(OC)c1OC)-c1c(cc3c(c1OC)OCO3)[C@@H](OC(C)=O)[C@H](C)[C@H](C)C2`, the “hERG current change (%, negative = inhibition) at 10uM” value was -66.8%.
The figure for `Cc1ccc2nc(N/N=C\c3ccc([N+](=O)[O-])o3)nc(-c3ccccc3)c2c1` is -72.6%; for `Fc1ccc(-n2c(-c3ccc4ccccc4n3)n[nH]c2=S)cc1Cl` it is 31%.
The figure for `O=C1[C@H]2[C@@H](c3ccc(Cl)cc3)N3C(=O)N(c4cccc(Cl)c4)C(=O)[C@@]3(Cc3ccccc3)[C@H]2C(=O)N1C1CCCCC1` is -2.02%; for `COc1ccc(C(=O)N/C(=C\c2ccccc2)C(=O)N2CCOCC2)cc1` it is -8.27%; for `COc1ccc(CCC(=O)N2CCCc3ccccc32)cc1` it is 6.02%.
The figure for `CCCCc1nc(SCC(=O)N2CCCC2)c2c(=O)n(C)c(=O)n(C)c2n1` is -23%; for `O=C(Nc1ccc2c(c1)OCO2)C1CCCN(S(=O)(=O)c2cccs2)C1` (centres unmarked) it is 10.7%; for `CCOC(=O)c1ccc(NC(=O)CN2C(=O)NC3(CCCCCCC3)C2=O)cc1` it is -7.35%.
For the compound `O=c1cc(Nc2cccc(Br)c2)[nH]c(=O)[nH]1`, the “hERG current change (%, negative = inhibition) at 10uM” value was -11.5%.
The figure for `O=C(Nc1ccc2ccccc2c1)c1ccccc1O` is 24.6%.
The value for `Cc1ccccc1NC(=O)CCc1nnc2ccc(N3CCC4(CC3)OCCO4)nn12` was 8.74%; that for `CCc1ccc(N2CC(C(=O)OCC(=O)Nc3ccc(C(C)=O)cc3)CC2=O)cc1` (centres unmarked) was -19.1%.
The figure for `COCCNC(=O)Cn1cc(C(=O)c2ccccc2F)c2ccccc21` is 12.5%; for `CCn1nnnc1SCC(=O)c1ccc(NC(C)=O)cc1` it is 0.37%; for `Cc1ccc(C(=O)NCC(=O)OCC(=O)c2ccccc2)s1` it is -12.6%.
As to `COc1cccc(NC(=O)CN(C)C(=O)c2cc(S(=O)(=O)N3CCCCCC3)ccc2OC)c1`, the “hERG current change (%, negative = inhibition) at 10uM” value was -50.9%.
The figure for `CCOc1ccc(/C=C/C(=O)N(CC)CC(=O)NCc2cccs2)cc1OC` is -28.3%; for `CC(C(=O)NCC(=O)Nc1ccc(F)c(F)c1F)N1CCN(Cc2ccc(C#N)cc2)CC1` (centres unmarked) it is -61%.
The value for `C1=C(c2ccccc2)CCN(c2nc3ccccc3n3cnnc23)C1` was -8.21%; that for `O=C(NCc1ccco1)c1cccc(S(=O)(=O)N2CCCCC2)c1` was -24.7%.
